Experimental data: the supplement of paper PMC6555819

How the values were obtained:
Assay in all cases: PBM binding z-score (relative to random genomic background probes); higher = stronger binding; sequences stand for … in GC…GCGATTGACAGCGTAGAATGAAGG
[1] = system: FXR:RXRa (NR concentration 270 nM, RXRa partner concentration 90 nM)
Summary of the method: (§1)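 The probes on custom Agilent 4×180K protein-binding microarrays were double-stranded, with 34-nt variable regions bearing direct-repeat seeds, single-nucleotide variants, half-site ablations and random human genomic background sequences. Incubation lasted 1 h with ligand-free nuclear receptor dimers in PBS pH 7.4, 2% milk, 0.02% Triton X-100, 1 mM DTT, 0.2 mg/mL BSA and 0.4 mg/ml salmon testes DNA. Antibodies against each partner (one per run) detected bound dimers, and fluorescence scans were regression-normalized. Binding z-scores take the random background probes as reference.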

[2] = system: LXRa:RXRa (NR concentration 270 nM, RXRa partner concentration 90 nM)
Summary of the method: as §1

[3] = system: LXRa homodimer (NR concentration 270 nM)
Summary of the method: as §1

[4] = system: LXRb:RXRa (NR concentration 270 nM, RXRa partner concentration 90 nM)
Summary of the method: as §1

[5] = system: LXRb homodimer (NR concentration 270 nM)
Summary of the method: as §1

[6] = system: PPARa:RXRa (NR concentration 270 nM, RXRa partner concentration 90 nM)
Summary of the method: as §1

[7] = system: PPARg:RXRa (NR concentration 180 nM, RXRa partner concentration 90 nM)
Summary of the method: as §1

[8] = system: PPARg:RXRa 270nM:90nM, anti-RXR (NR concentration 270 nM, RXRa partner concentration 90 nM)
Summary of the method: as §1

[9] = system: PPARg:RXRa 30nM:10nM, anti-RXR (NR concentration 30 nM, RXRa partner concentration 10 nM)
Summary of the method: as §1

[10] = system: PPARg:RXRa 90nM:30nM, anti-RXR (NR concentration 90 nM, RXRa partner concentration 30 nM)
Summary of the method: as §1

[11] = system: PPARg:RXRa DBDmut IVT, anti-RXR (DBD mutation: RXRa K156A/R161A, NR concentration 270 nM, RXRa partner concentration 90 nM)
Summary of the method: as §1

[12] = system: PPARg:RXRa IVT, anti-PPARg (NR concentration 270 nM, RXRa partner concentration 90 nM)
Summary of the method: as §1

[13] = system: PPARg DBDmut:RXRa IVT, anti-PPARg (DBD mutation: PPARg1 K132A/R137A, NR concentration 270 nM, RXRa partner concentration 90 nM)
Summary of the method: as §1

[14] = system: PPARg DBDmut IVT, anti-PPARg (DBD mutation: PPARg1 K132A/R137A, NR concentration 270 nM)
Summary of the method: as §1

[15] = system: PPARg homodimer (NR concentration 180 nM)
Summary of the method: as §1

[16] = system: PXR:RXRa (NR concentration 270 nM, RXRa partner concentration 90 nM)
Summary of the method: as §1

[17] = system: PXR homodimer (NR concentration 270 nM)
Summary of the method: as §1

[18] = system: RARa:RXR (NR concentration 270 nM, RXRa partner concentration 90 nM)
Summary of the method: as §1

[19] = system: RARa homodimer (NR concentration 270 nM)
Summary of the method: as §1

[20] = system: RARb:RXRa (NR concentration 270 nM, RXRa partner concentration 90 nM)
Summary of the method: as §1

Row | Sequence | PBM binding z-score [1] | PBM binding z-score [2] | PBM binding z-score [3] | PBM binding z-score [4] | PBM binding z-score [5] | PBM binding z-score [6] | PBM binding z-score [7] | PBM binding z-score [8] | PBM binding z-score [9] | PBM binding z-score [10] | PBM binding z-score [11] | PBM binding z-score [12] | PBM binding z-score [13] | PBM binding z-score [14] | PBM binding z-score [15] | PBM binding z-score [16] | PBM binding z-score [17] | PBM binding z-score [18] | PBM binding z-score [19] | PBM binding z-score [20]
1 | CGTCCAAGGTCAAGGTCAGAGAAAGAGACTCGAA | 7.9 | 5.84 | 0.844 | 4.67 | 0.838 | 5.99 | 6.4 | 6.27 | 2.49 | 5.02 | 4.02 | 4.66 | 0.309 | -0.449 | 3.52 | 4.81 | 1.27 | 5.48 | 2.01 | 5.62
2 | CTCGAAAGGTCTGTTGAGGTGAGTATACGGATAA | 0.57 | -0.177 | -0.581 | -0.275 | -0.339 | 0.697 | -0.00878 | 0.182 | -0.0313 | 0.242 | -0.464 | 0.358 | 0.678 | 0.237 | 0.0956 | 0.48 | -0.39 | 1.61 | -0.325 | 1.47
3 | ACTATTAATTGAGACGAGGGCAACCGATAGGTTG | 0.638 | 0.579 | 0.685 | 0.313 | 0.479 | 0.542 | 0.7 | 0.479 | 0.271 | 0.408 | 0.0464 | 0.914 | 1.03 | 1.13 | 2.25 | 0.755 | 1.25 | 0.914 | 1.68 | 1.01
4 | TCTAGTTGGTCAAGGAGGTCACACACGACGGGTA | 3.04 | 3.16 | 1.88 | 3.23 | 0.53 | 3.73 | 2.59 | 3.56 | 3.6 | 3.39 | 2.22 | 3.77 | 0.973 | 1.49 | 2.56 | 4.22 | 1.23 | 4.22 | 1.46 | 3.47
5 | GTATCAAGGTGAATAGGTCGTTGATGAGTAGGCG | 0.903 | 1.1 | 0.272 | 0.689 | 0.229 | 2.65 | 2.43 | 2.76 | 1.16 | 2.08 | 3.31 | 4.02 | 1.21 | 0.758 | 1.45 | 0.996 | 0.271 | 2.01 | 0.786 | 2.14
6 | TAGCCTAGGTCATTCAGGGGCCAGTAGAGAAAGC | 4.49 | 3.73 | 0.592 | 3.1 | 1.16 | 3.64 | 1.7 | 2.31 | 0.562 | 1.53 | 1.64 | 2.66 | -0.415 | -0.024 | 1.83 | 2.21 | -0.162 | 3.33 | 0.0247 | 3.88
7 | CCGAGTAGGTTATGGGGCATTCGGGCAACGGTGA | 0.24 | 0.637 | 0.00114 | 0.528 | -0.313 | 2.4 | 3.36 | 4.85 | 2.16 | 4.57 | 2.83 | 3.88 | -0.19 | -0.259 | 0.492 | 0.00674 | -0.383 | 0.377 | -0.149 | 1.1
8 | TCAGACAGGTGAAGGTAACTCTGGTACGCAGTCG | 0.419 | 2.39 | -0.038 | 1.46 | -0.229 | 1.23 | 0.517 | 2.02 | 3.66 | 2.66 | 2.58 | 0.996 | 0.246 | -0.784 | 0.246 | 0.678 | 0.0805 | 0.872 | 0.122 | 1.07
9 | CCAGAAAGGTGAGAAGGTAACTCAGCCTCGATTA | 0.521 | 0.782 | -0.167 | 0.842 | -0.293 | 2.47 | 1.02 | 1.49 | 0.32 | 0.796 | 2.89 | 1.98 | -0.302 | -0.361 | 1.15 | 0.319 | -0.419 | 1.28 | 0.133 | 2.67
10 | ATCTCTAGGTAAAGAGAGTTCAGTGAATGCAAAT | 0.502 | 4.09 | 1.76 | 1.41 | 0.27 | 1.34 | 0.263 | 0.567 | 0.0587 | 0.356 | 2.17 | 1.38 | 0.459 | 0.197 | 0.502 | 3.71 | 3.18 | 0.79 | 0.685 | 1.16
11 | CAAACTAGGTCACAGAGGTCAATGTCCGTGCGTA | 6.85 | 6.22 | 6.83 | 6.14 | 1.81 | 6.32 | 10 | 8.44 | 6.44 | 8.59 | 8.72 | 9.05 | 4.01 | 2.12 | 4.75 | 6.6 | 10.6 | 7.36 | 2.65 | 5.17
12 | ATCTCTAGGTAACCAAGCTCAGTGAATGCCGAAC | 0.0567 | -0.156 | -0.0842 | -0.416 | 0.643 | 0.0797 | 0.181 | 0.28 | -0.0374 | 0.235 | 2.93 | 2.13 | 1.25 | 0.885 | 0.709 | -0.105 | 0.251 | 0.193 | 0.798 | 0.0628
13 | CCCACTGGGGCATAAGGTTACCATAAGCCAGCCC | 0.325 | 1.44 | -0.234 | 0.476 | -1.1 | 2.36 | 3.91 | 4.26 | 1.73 | 3.6 | 3.37 | 4.87 | -0.75 | -0.412 | 0.0588 | 0.0928 | -0.684 | 1.07 | -0.44 | 1.46
14 | ATCGAAAGGTCTTGAGGTGAGTATACAGAAAGGC | 0.305 | 0.206 | -0.36 | 0.394 | -0.0662 | 1.68 | 1.15 | 0.897 | 0.286 | 0.647 | -0.431 | 1.56 | 0.61 | 0.602 | 0.325 | 0.409 | -0.368 | 1.43 | 0.103 | 2.13
